Experiment [1] is described as follows: qHTS assay for small molecule agonists of the p53 signaling pathway (AID 651631; calls by dose curve; further: nearly all actives have a fitted effect of over 15% in size; further: potency means the concentration at half of the fitted maximal effect). The method in brief:
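We treat p53RE-bla HCT-116 cells with compounds for 16 h at 37 °C, add LiveBLAzer B/G FRET substrate for 2 h at room temperature, and measure fluorescence intensity.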

Experiment [2] can be described thus: qHTS assay for small molecules that induce genotoxicity in human embryonic kidney cells expressing luciferase-tagged ATAD5 (AID 651632). Further: nearly all actives have a fitted effect of over 15% in size. The method in brief: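 DMSO vehicle served as the control. HEK293T reporter cells, 16 hr at 37C, then 30 min Amplite at room temperature; ATAD5 induction is measured as luciferase activity.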
Experiment [3] is described as follows: qHTS assay for small molecule agonists of the p53 signaling pathway - cell viability (AID 651633; calls by dose curve; further: nearly all actives have a fitted effect of over 30% in size; further: potency means the concentration at half of the fitted maximal effect). The method in brief:
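p53RE-bla cells were treated with compound for 16 hours at 37 C. Cytotoxicity was then measured as CellTiter-Glo luminescence after 30 min at room temperature.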

Experiment [4] in a line: qHTS assay for small molecule disruptors of the mitochondrial membrane potential - cell viability (AID 720634; calls by dose curve;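 further: human HepG2 liver cancer cells; series mostly up to about 83 µM; nearly all actives have a fitted effect of over 20% in size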). The method in brief: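 Viability of HepG2 cells is scored from ATP content by luminescence; cells are exposed to compound for 1 hr at 37 C and 5% CO2, then dosed with m-MPI dye before the CellTiter-Glo reagent.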
The nature of experiment [5]: qHTS assay to test for compound auto fluorescence at 590 nm (red) in HepG2 cells (AID 720674). The method in brief:
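Fluorescence at 590 nm emission following 540 nm excitation was recorded from HepG2 wells one hour after compound transfer, with DMSO-only wells as vehicle and Rose Bengal sodium equivalency as the scale.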

The nature of experiment [6]: qHTS assay to test for compound auto fluorescence at 535 nm (green) in HepG2 cells (AID 720675).
Experiment [7] can be described thus: qHTS assay to test for compound auto fluorescence at 460 nm (blue) in HEK293 cells (AID 720678). The method in brief: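 HEK293 cells (2,000/well, medium with 10% dialyzed FBS) attached 4-5 hr, then exposed to compound overnight at 37C, 5% CO2. Blue fluorescence read at 405/460 nm, with triamterene as reference fluorophore.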
Experiment [8] in a line: qHTS assay to test for compound auto fluorescence at 590 nm (red) in HEK293 cells (AID 720679). The method in brief:
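HEK293 cells (2,000/well, 10% dialyzed FBS) attached 4-5 hr, then dosed with compound or DMSO and incubated overnight at 37C, 5% CO2. Red fluorescence read at 540/590 nm, Rose Bengal sodium as reference fluorophore.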

Experiment [9] in a line: qHTS assay to test for compound auto fluorescence at 535 nm (green) in HEK293 cells (AID 720680).
Experiment [10] can be described thus: qHTS assay to test for compound auto fluorescence at 460 nm (blue) in HEK293 cell free culture (AID 720681). The method in brief:
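Compounds were added to cell-free DMEM with 10% FBS and fluorescence read directly. The blue channel used 405 nm excitation and 460 nm emission, with triamterene as the reference fluorophore.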

Experiment [11] can be described thus: qHTS assay to test for compound auto fluorescence at 535 nm (green) in HEK293 cell free culture (AID 720682). The method in brief: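 Green-channel intensity (Ex/Em 485/535 nm) was recorded from compound-treated wells containing only DMEM with 10% FBS. Fluorescein provided the equivalency standard.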
Experiment [12] in a line: qHTS assay to test for compound auto fluorescence at 590 nm (red) in HEK293 cell free culture (AID 720683). The method in brief: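 Cell-free wells of DMEM with 10% FBS received compound, and intrinsic fluorescence was read at excitation/emission 540/590 nm. Values expressed as equivalence to Rose Bengal sodium.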
The nature of experiment [13]: qHTS assay to test for compound auto fluorescence at 460 nm (blue) in HepG2 cell free culture (AID 720685). The method in brief:
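Cell-free plates of MEM plus 10% FBS received 23 nL compound or DMSO vehicle; blue-channel (405/460 nm) intensity scored against triamterene as reference fluorophore.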

Experiment [14] can be described thus: qHTS assay to test for compound auto fluorescence at 535 nm (green) in HepG2 cell free culture (AID 720686).
Experiment [15] can be described thus: qHTS assay for small molecules that induce genotoxicity in human embryonic kidney cells expressing luciferase-tagged ATAD5 - cell viability (AID 651634; calls by dose curve; further: nearly all actives have a fitted effect of over 25% in size; further: potency means the concentration at half of the fitted maximal effect). The method in brief:
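Here HEK293T cells with the ATAD5 luciferase reporter are incubated with test compounds for 15.5 hr, and cytotoxicity is then gauged by measuring protease activity in live cells using fluorescence.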

A short description of experiment [16]: qHTS assay for small molecule disruptors of the mitochondrial membrane potential (AID 720635). Further: potency means the concentration at half of the fitted maximal effect. The method in brief: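 HepG2 cells exposed to compound 1 hr at 37C, then Mito-MPS dye 30 min. Ratio read of aggregate (540/590 nm) versus monomer (490/535 nm) fluorescence.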
The nature of experiment [17]: qHTS assay to test for compound auto fluorescence at 590 nm (red) in HepG2 cell free culture (AID 720684). The method in brief:
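Auto fluorescence equivalency versus Rose Bengal sodium, red channel Ex/Em 540/590 nm; compounds in cell-free MEM/10% FBS; DMSO vehicle control.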

Experiment [18] can be described thus: qHTS assay to test for compound auto fluorescence at 460 nm (blue) in HepG2 cells (AID 720687). The method in brief:
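HepG2 cells in MEM with 10% FBS, attached overnight at 37 C, were exposed to compound or DMSO for 1 hr at 37 C, 5% CO2. Blue fluorescence was read at 405/460 nm, with triamterene as reference fluorophore.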

The target in experiment [19] is Glucocorticoid receptor (Homo sapiens) (UniProt P04150). Nature of the experiment: qHTS assay to identify small molecule agonists of the glucocorticoid receptor (GR) signaling pathway (AID 720691; active means well fitted activation curve with a large enough effect in the signal ratio in the repeat runs, not every such curve was filed as active; the % refers to the signal ratio). The method in brief:
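Compounds in DMSO, alongside positive controls, were added to GR-bla HeLa reporter cells and incubated 18 h at 37 C; GRE-driven beta-lactamase was detected by fluorescence after 2 h with FRET substrate at room temperature.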

Experiment [20] shares this target. Nature of the experiment: qHTS assay to identify small molecule antagonists of the glucocorticoid receptor (GR) signaling pathway (AID 720692; active means well fitted inhibition curve with a large enough effect in the signal ratio in the repeat runs, not every such curve was filed as active; the % refers to the signal ratio). The method in brief:
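In a 1536-well cell format, compounds were added 4 h after seeding GR-bla HeLa cells, together with dexamethasone at 5 nM final; reporter activity was measured by FRET-substrate fluorescence following 18 h at 37 C.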

Values joined by “and” are separate entries in the source; they are usually repeats but may differ in a detail not shown here. Identical values can stand only once. Results filed as inconclusive are left out. Active and inactive are the calls of the source. Unless noted, the call rests on the fitted dose curve; in most records, active means well fitted curve in the direction sought with a large enough effect in the repeat runs; inconclusive means weak or mixed curves; inactive means no such curve, though single readings can be large; an effect the other way counts as inactive or inconclusive.

Glucocorticoid receptor (Homo sapiens), sequence (P04150 whole entry, looked up): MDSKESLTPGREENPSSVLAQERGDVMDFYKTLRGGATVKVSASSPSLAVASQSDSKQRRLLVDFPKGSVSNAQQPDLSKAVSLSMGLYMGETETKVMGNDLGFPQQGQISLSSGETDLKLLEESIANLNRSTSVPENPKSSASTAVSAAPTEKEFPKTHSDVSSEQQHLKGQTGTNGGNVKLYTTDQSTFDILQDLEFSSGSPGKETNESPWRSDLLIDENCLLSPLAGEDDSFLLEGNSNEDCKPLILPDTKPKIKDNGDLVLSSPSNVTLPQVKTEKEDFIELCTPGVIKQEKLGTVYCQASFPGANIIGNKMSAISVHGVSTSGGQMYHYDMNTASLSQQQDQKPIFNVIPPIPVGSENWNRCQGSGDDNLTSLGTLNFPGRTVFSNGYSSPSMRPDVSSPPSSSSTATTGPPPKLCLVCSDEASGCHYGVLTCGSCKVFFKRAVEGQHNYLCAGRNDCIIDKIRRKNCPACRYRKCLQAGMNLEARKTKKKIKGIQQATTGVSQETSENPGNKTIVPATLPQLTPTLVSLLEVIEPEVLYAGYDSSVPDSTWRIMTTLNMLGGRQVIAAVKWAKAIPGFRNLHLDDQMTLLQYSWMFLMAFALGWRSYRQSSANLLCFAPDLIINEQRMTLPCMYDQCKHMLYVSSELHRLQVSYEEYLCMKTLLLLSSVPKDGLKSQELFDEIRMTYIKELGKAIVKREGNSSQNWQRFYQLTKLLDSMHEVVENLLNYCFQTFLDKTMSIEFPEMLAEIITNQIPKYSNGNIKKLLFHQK

As for `CC(=O)CC(C)=O`, the Potency result in experiment [1], in experiment [2], in experiment [3], in experiment [4], in experiment [6] and in experiment [7] was “inactive” in each case. Further, the Potency result in [9], in [10], in experiment [11], in experiment [13] and in experiment [14] was “inactive” in each case. Also, the call in experiment [5], in experiment [8] and in experiment [12] was inactive.

Regarding `CCCN[C@H]1CCc2nc(N)sc2C1`, the Potency result in experiment [1], in experiment [3], in experiment [15], in [4], in experiment [16] and in [6] was “inactive” in each case. The Potency entry in experiment [9], in [10], in experiment [11], in experiment [14] and in experiment [18] was “inactive” in each case. Also, the outcome in [5], in experiment [8], in [12] and in experiment [17] was inactive.

As to `Cc1cc(Cc2cc(C)cc(C(C)(C)C)c2O)c(O)c(C(C)(C)C)c1`, the Potency in [1] was 30.6 µM (active); in experiment [3], 13.8 µM (active) and 17.2 µM (active); in experiment [15] it was 61.4 µM (active) and 61.1 µM (active); in [16], 1.23 µM (active) and 1.09 µM (active). Further, the Potency entry in [2], in experiment [6], in [7], in [9], in experiment [10] and in [11] was “inactive” throughout. For the same molecule, the Potency entry in [13], in experiment [14] and in [18] was “inactive” each time. In addition, the outcome in experiment [5], in [8], in experiment [12] and in experiment [17] was inactive.

Turning to `CCCNC(C)C(=O)Nc1ccccc1C` (centres undefined), the Potency result in experiment [1], in experiment [2], in experiment [3], in experiment [4], in experiment [16] and in experiment [6] was “inactive” throughout. Moreover, the Potency entry in [7], in experiment [9], in experiment [10], in experiment [11], in experiment [13] and in experiment [14] was “inactive” throughout. For the same molecule, the Potency result in experiment [18], in experiment [19] and in experiment [20] was “inactive” in each case. Moreover, the molecule was classed as inactive in experiment [5], in experiment [8], in experiment [12] and in experiment [17].

Turning to `Cc1cc(C2(c3cc(C)c(O)cc3C)OS(=O)(=O)c3ccccc32)c(C)cc1O`, the Potency entry in [1], in [3], in experiment [4], in experiment [6], in experiment [7] and in experiment [9] was “inactive” each time. The Potency entry in experiment [10], in experiment [11], in [13], in experiment [14], in experiment [18] and in experiment [19] was “inactive” each time. The Potency in [15] was 30.6 µM (active) and 17.2 µM (active). Moreover, the molecule was classed as inactive in experiment [5], in experiment [8], in experiment [12] and in experiment [17].

Turning to `CCCC(=O)c1ccccc1`, the Potency entry in experiment [1], in [2], in experiment [3], in experiment [4], in experiment [6] and in experiment [7] was “inactive” throughout. The Potency result in experiment [9], in [10], in [11], in [13], in experiment [14] and in [18] was “inactive” throughout. Also, the Potency result in experiment [19] and in experiment [20] was “inactive” in each case. For the same molecule, the molecule was called inactive in experiment [5], in experiment [8], in experiment [12] and in experiment [17].

Consider `CC[C@@H](N)CO`, for which the Potency result in [1], in [2], in experiment [3], in experiment [15], in [4] and in experiment [6] was “inactive” in each case. For the same molecule, the Potency result in [9], in experiment [10], in experiment [11], in [13] and in [14] was “inactive” throughout. In addition, the result in experiment [5], in experiment [12] and in [17] was inactive.

The values are drawn from PubChem BioAssay (Tox21).
